Data on 28 compounds can be found in PubChem BioAssay (NCATS).

Results filed as inconclusive are left out. Unmarked numbers belong to inactive results. The call rests on the fitted dose curve; in most records, active means well fitted inhibition curve with a large enough effect; inconclusive means small, poorly fitted or top-dose-only effect; inactive means flat fitted curve, though single readings scatter.
On the % scale 0 is the no-effect control and ±100 the full control effect.

One experiment can be described thus: Drug repurposing screens with cells derived from glioblastoma tumor samples (AID 1345199). Further: nearly all actives have a fitted effect of over 40% in size. As to conditions: GBM patient neurospheres viability, ATP luminescence, 48 h; at 20 µM (top of the series); tumour line C. The procedure, abridged: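 Four patient lines of CD133+ GBM neurospheres were screened at several concentrations; hits were retested in those lines plus three slower-growing GBM lines, using 48-hour treatment and ATP-based viability.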
Regarding `COc1nc(C)nc(Cl)c1NC1=NCCN1`, the activity, negative = cell killing is -9.78%.

With `Cc1cc(C(C)(C)C)cc(C)c1CC1=NCCN1`, the activity, negative = cell killing is -2.93%.

On to `Nc1nc2c(ncn2COC(CO)CO)c(=O)[nH]1`, for which the activity, negative = cell killing is -13.4%.

For `Clc1ccccc1C(c1ccccc1)(c1ccccc1)n1ccnc1`, the activity, negative = cell killing is 1.49%.

For `CN1C(C(=O)Nc2ccccn2)=C(O)c2ccccc2S1(=O)=O`, the activity, negative = cell killing is -3.14%.

As for `COc1ccc(C2CNC(=O)C2)cc1OC1CCCC1` (configuration not stated), the activity, negative = cell killing is -0.6%.

The same experiment, now with this note: GBM patient neurospheres viability, ATP luminescence, 48 h; at 21.2 µM (top of the series); tumour line B.
In the case of `COc1nc(C)nc(Cl)c1NC1=NCCN1`, the activity, negative = cell killing is -2.98%.

Take `Cc1cc(C(C)(C)C)cc(C)c1CC1=NCCN1`: the activity, negative = cell killing is -9.52%.

In the case of `Nc1nc2c(ncn2COC(CO)CO)c(=O)[nH]1`, the activity, negative = cell killing was -13.7%.

Take `CN1C(C(=O)Nc2ccccn2)=C(O)c2ccccc2S1(=O)=O`: the activity, negative = cell killing was -6.49%.

With `COc1ccc(C2CNC(=O)C2)cc1OC1CCCC1` (configuration not stated), the activity, negative = cell killing was -12.9%.

Staying with this experiment, now noted: GBM patient neurospheres viability, ATP luminescence, 48 h; at 21.2 µM (top of the series); tumour line D.
On to `COc1nc(C)nc(Cl)c1NC1=NCCN1`, for which the activity, negative = cell killing is 12.8%.

Regarding `Cc1cc(C(C)(C)C)cc(C)c1CC1=NCCN1`, the activity, negative = cell killing was -25.7%.

Regarding `Nc1nc2c(ncn2COC(CO)CO)c(=O)[nH]1`, the activity, negative = cell killing was -24.4%.

For `CN1C(C(=O)Nc2ccccn2)=C(O)c2ccccc2S1(=O)=O`, the activity, negative = cell killing was 0.702%.

For `COc1ccc(C2CNC(=O)C2)cc1OC1CCCC1` (configuration not stated), the activity, negative = cell killing was -16.7%.

Staying with this experiment, now noted: GBM patient neurospheres viability, ATP luminescence, 48 h; at 45.9 µM (top of the series); tumour line B.
In the case of `C[C@H]1c2cccc(O)c2C(O)=C2C(=O)[C@]3(O)C(O)=C(C(N)=O)C(=O)[C@@H](N(C)C)[C@@H]3[C@@H](O)[C@@H]21`, the activity, negative = cell killing was -22.1%.

In the case of `Cc1ccc(-c2cc(C(F)(F)F)nn2-c2ccc(S(N)(=O)=O)cc2)cc1`, the activity, negative = cell killing was 2.4%.

In the case of `NCCc1cnc[nH]1`, the activity, negative = cell killing is 27.7%.

`CCN1CCCC1CNC(=O)c1cc(S(=O)(=O)CC)c(N)cc1OC` (configuration not stated): the activity, negative = cell killing is 6.58%.

For `CCc1cccc2c3c([nH]c12)C(CC)(CC(=O)O)OCC3` (configuration not stated), the activity, negative = cell killing is -7.67%.

Regarding `CC(COc1ccccc1)N(CCCl)Cc1ccccc1` (configuration not stated), the activity, negative = cell killing was -26.4%.

With `O=C(C1CCCCC1)N1CC(=O)N2CCc3ccccc3C2C1` (configuration not stated), the activity, negative = cell killing is -15.1%.

In the case of `Clc1ccc2nsnc2c1NC1=NCCN1`, the activity, negative = cell killing is -9.87%.

As to `CS(=O)(=O)CCNCc1ccc(-c2ccc3ncnc(Nc4ccc(OCc5cccc(F)c5)c(Cl)c4)c3c2)o1`, the activity, negative = cell killing was -6.77%.

In the case of `Clc1ccc2c(c1)C(N1CCNCC1)=Nc1ccccc1O2`, the activity, negative = cell killing was -27.8%.

`CN(CCOc1ccc(NS(C)(=O)=O)cc1)CCc1ccc(NS(C)(=O)=O)cc1`: the activity, negative = cell killing was -5.75%.

Consider `Cc1cc(C(C)(C)C)c(O)c(C)c1CC1=NCCN1`, for which the activity, negative = cell killing is -18.7%.

`CC(C)(C)C(=O)Oc1ccc(S(=O)(=O)Nc2ccccc2C(=O)NCC(=O)O)cc1`: the activity, negative = cell killing is -13.7%.

The experiment is the same for the next values; noted with them: GBM patient neurospheres viability, ATP luminescence, 48 h; at 45.9 µM (top of the series); tumour line D.
Consider `C[C@H]1c2cccc(O)c2C(O)=C2C(=O)[C@]3(O)C(O)=C(C(N)=O)C(=O)[C@@H](N(C)C)[C@@H]3[C@@H](O)[C@@H]21`, for which the activity, negative = cell killing was -13%.

As for `NCCc1cnc[nH]1`, the activity, negative = cell killing was 2.11%.

Take `CCN1CCCC1CNC(=O)c1cc(S(=O)(=O)CC)c(N)cc1OC` (configuration not stated): the activity, negative = cell killing is -2.77%.

As for `CCc1cccc2c3c([nH]c12)C(CC)(CC(=O)O)OCC3` (configuration not stated), the activity, negative = cell killing is -2.3%.

Consider `O=C(C1CCCCC1)N1CC(=O)N2CCc3ccccc3C2C1` (configuration not stated), for which the activity, negative = cell killing was -7.27%.

As for `O=C(c1ccc(F)cc1)C1CCN(CCn2c(=O)[nH]c3ccccc3c2=O)CC1`, the activity, negative = cell killing was -39.8%.

`Clc1ccc2nsnc2c1NC1=NCCN1`: the activity, negative = cell killing was 1.91%.

In the case of `CS(=O)(=O)CCNCc1ccc(-c2ccc3ncnc(Nc4ccc(OCc5cccc(F)c5)c(Cl)c4)c3c2)o1`, the activity, negative = cell killing was -7.21%.

For `Clc1ccc2c(c1)C(N1CCNCC1)=Nc1ccccc1O2`, the activity, negative = cell killing is -2.29%.

`CN(CCOc1ccc(NS(C)(=O)=O)cc1)CCc1ccc(NS(C)(=O)=O)cc1`: the activity, negative = cell killing was -4.11%.

`Cc1cc(C(C)(C)C)c(O)c(C)c1CC1=NCCN1`: the activity, negative = cell killing was -26.9%.

For `CC(C)(C)C(=O)Oc1ccc(S(=O)(=O)Nc2ccccc2C(=O)NCC(=O)O)cc1`, the activity, negative = cell killing was -10.4%.

The experiment is the same for the next values; noted with them: GBM patient neurospheres viability, ATP luminescence, 48 h; at 46.1 µM (top of the series); tumour line C.
On to `Cc1ccc(-c2cc(C(F)(F)F)nn2-c2ccc(S(N)(=O)=O)cc2)cc1`, for which the activity, negative = cell killing was 15.9%.

As for `NCCc1cnc[nH]1`, the activity, negative = cell killing is 0.797%.

`CCN1CCCC1CNC(=O)c1cc(S(=O)(=O)CC)c(N)cc1OC` (configuration not stated): the activity, negative = cell killing was -4.87%.

Take `CCc1cccc2c3c([nH]c12)C(CC)(CC(=O)O)OCC3` (configuration not stated): the activity, negative = cell killing is -25.9%.

Consider `CC(COc1ccccc1)N(CCCl)Cc1ccccc1` (configuration not stated), for which the activity, negative = cell killing is -13%.

With `O=C(CCCN1CCC(O)(c2ccc(Cl)cc2)CC1)c1ccc(F)cc1`, the activity, negative = cell killing was -10.7%.

For the compound `O=C(C1CCCCC1)N1CC(=O)N2CCc3ccccc3C2C1` (configuration not stated), the activity, negative = cell killing is -6.57%.

Regarding `O=C(c1ccc(F)cc1)C1CCN(CCn2c(=O)[nH]c3ccccc3c2=O)CC1`, the activity, negative = cell killing was 7.2%.

In the case of `Clc1ccc2nsnc2c1NC1=NCCN1`, the activity, negative = cell killing is 8.38%.

For the compound `CS(=O)(=O)CCNCc1ccc(-c2ccc3ncnc(Nc4ccc(OCc5cccc(F)c5)c(Cl)c4)c3c2)o1`, the activity, negative = cell killing was -22.4%.

Turning to `Clc1ccc2c(c1)C(N1CCNCC1)=Nc1ccccc1O2`, the activity, negative = cell killing is -0.706%.

`CN1CCN(C2=Nc3cc(Cl)ccc3Nc3ccccc32)CC1`: the activity, negative = cell killing was 1.71%.

For `COc1ccc(CCN(C)CCCC(C#N)(c2ccc(OC)c(OC)c2)C(C)C)cc1OC` (configuration not stated), the activity, negative = cell killing is -2.06%.

For `CN(CCOc1ccc(NS(C)(=O)=O)cc1)CCc1ccc(NS(C)(=O)=O)cc1`, the activity, negative = cell killing was 4.34%.

With `CN1CCC(=C2c3ccccc3CC(=O)c3sccc32)CC1`, the activity, negative = cell killing was -13.4%.

Regarding `Cc1cc(C(C)(C)C)c(O)c(C)c1CC1=NCCN1`, the activity, negative = cell killing was 5.76%.

With `Clc1ccc(C(c2ccccc2Cl)C(Cl)Cl)cc1` (configuration not stated), the activity, negative = cell killing was 32.2%.

`CC(C)(C)C(=O)Oc1ccc(S(=O)(=O)Nc2ccccc2C(=O)NCC(=O)O)cc1`: the activity, negative = cell killing was -13.4%.

As for `CC(CCc1ccc(O)cc1)NCCc1ccc(O)c(O)c1` (configuration not stated), the activity, negative = cell killing is 5.45%.

As to `CC[C@@]1(O)C(=O)OCc2c1cc1n(c2=O)Cc2cc3c(CN(C)C)c(O)ccc3nc2-1`, the activity, negative = cell killing is -20.9%.

`CNCCCC12CCC(c3ccccc31)c1ccccc12`: the activity, negative = cell killing is 31.2%.
